Whole data set: some 110,000 compounds, median “z-score” near -0.1, cut for the highest 2% near 2. This is one part of a sample in which the highest values are shown more often than they occur. Active and inactive are the calls of the source.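 How the source made its calls: active means z-score in the third read window above 3 or below -3; inactive means the rest.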
molecular target: Metabotropic glutamate receptor 8 (Rattus norvegicus) (UniProt P70579); assay: mGluR8 Gi/Go-coupled signaling modulation – cell-based, rat, thallium flux, HTS, primary screen (AID 488969); settings: HEK293 rat mGluR8, GIRK (G protein-gated inwardly rectifying potassium channel) thallium flux, FluoZin2; at 10 µM; stronger effect = higher value; submaximal glutamate (EC20) added with thallium
Sequence (P70579 whole entry, looked up): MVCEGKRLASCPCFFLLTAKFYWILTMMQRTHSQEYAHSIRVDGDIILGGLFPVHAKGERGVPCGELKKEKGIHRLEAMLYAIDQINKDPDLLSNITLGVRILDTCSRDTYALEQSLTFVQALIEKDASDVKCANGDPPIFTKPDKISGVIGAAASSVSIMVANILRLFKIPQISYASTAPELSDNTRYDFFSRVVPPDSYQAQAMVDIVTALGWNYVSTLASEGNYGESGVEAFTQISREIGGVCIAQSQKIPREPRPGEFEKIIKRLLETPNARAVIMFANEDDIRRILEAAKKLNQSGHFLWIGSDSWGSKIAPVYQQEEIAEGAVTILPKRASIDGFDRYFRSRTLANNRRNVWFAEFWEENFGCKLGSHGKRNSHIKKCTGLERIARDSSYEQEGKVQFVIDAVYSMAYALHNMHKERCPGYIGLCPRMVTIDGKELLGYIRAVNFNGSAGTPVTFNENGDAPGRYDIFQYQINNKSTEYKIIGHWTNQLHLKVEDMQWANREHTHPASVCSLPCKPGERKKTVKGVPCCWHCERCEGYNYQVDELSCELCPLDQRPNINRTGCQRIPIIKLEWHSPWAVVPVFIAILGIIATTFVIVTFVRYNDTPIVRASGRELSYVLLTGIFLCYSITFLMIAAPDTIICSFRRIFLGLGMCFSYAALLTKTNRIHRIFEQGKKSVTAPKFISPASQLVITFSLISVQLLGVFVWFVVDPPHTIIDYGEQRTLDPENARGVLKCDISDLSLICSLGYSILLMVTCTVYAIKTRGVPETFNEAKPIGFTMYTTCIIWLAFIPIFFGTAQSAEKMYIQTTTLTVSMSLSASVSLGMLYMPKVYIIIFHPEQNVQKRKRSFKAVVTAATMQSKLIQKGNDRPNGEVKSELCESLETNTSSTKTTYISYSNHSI

Row | SMILES | z-score
1 | COc1ccc(-c2nnc(SCC(=O)Nc3ccc4c(c3)OCCO4)n2N)cc1OC | -0.393
2 | COc1ccc(CCNC(=O)c2sc3ccccc3c2Cl)cc1OC | -0.565
3 | Cc1ccc2c(c1)CCCN2C(=O)c1ccncc1 | 0.255
4 | CCN(CC)S(=O)(=O)c1ccc(N2CCOCC2)c(NS(=O)(=O)c2cc(C(C)(C)C)ccc2C)c1 | -0.103
5 | COc1ccc(N2C(=O)/C(=C/c3cccnc3)NC2=S)cc1 | -0.439
6 | CCOc1ccc(-n2c(=S)sc3c(=O)[nH]c(SCC(=O)NC(C)CC)nc32)cc1 (stereo not drawn) | -0.859
7 | CCOC(=O)N1CCN(c2cc3[nH]c(=S)[nH]c3cc2F)CC1 | -0.482
8 | S=C(NCc1ccco1)Nc1ccc(Cl)c(Cl)c1 | 8.32 (active)
9 | N=c1c2c(-c3ccccc3)c(-c3ccccc3)n(Cc3ccco3)c2ncn1Cc1ccccc1 | 0.528
10 | CCCCN(CCCC)C(=S)NC(=O)C(C)(C)C | 5.35 (active)
11 | CCC(=O)Nc1ccc(NC(=O)CN2CCCC(C)C2)c(Cl)c1 (stereo not drawn) | -0.146
12 | O=C1Nc2ccccc2C12OCCCO2 | 0.489
13 | O=C(CSc1ccc2nnc(-c3cccc(F)c3)n2n1)N1CCCc2ccccc21 | -0.911
14 | O=C(N/N=C/c1ccccn1)c1ccc(Br)cc1 | 1.82
15 | COc1cccc(CNC(=O)C2CCN(Cc3cnn(-c4ccccc4)c3-n3cccc3)CC2)c1 | 2.66
16 | Cc1ccc(-c2ccc(SCC(=O)c3ccccc3)nn2)cc1 | 0.138
17 | CCNc1nc(NC#N)nc(SCC(=O)OCC)n1 | -0.413
18 | CCOc1ccc(Br)cc1/C(C)=N\NC1=NCCN1 | 3.75 (active)
19 | Cc1ccc2c(CC(=O)NNC(=O)c3ccccc3)coc2c1 | -0.29
20 | CCCC(=O)NC(=S)Nc1cccc(Cl)c1N1CCCCC1 | 0.12
21 | COc1ccc(S(=O)(=O)N(C)CC(=O)NCc2ccco2)cc1 | -0.29
22 | O=C(N/N=C\c1cc(Br)c(Br)o1)c1cncc(Br)c1 | 9.73 (active)
23 | O=C(OCc1ccc([N+](=O)[O-])cc1)C1CCN(S(=O)(=O)c2ccccc2)CC1 | -0.136

Row | SMILES | z-score
24 | O=C(NNC(=S)Nc1cccc(C(F)(F)F)c1)c1ccccc1Cl | 0.86
25 | CCN1CCN(C(=S)NCc2ccc(C)cc2)CC1 | 0.0391
26 | NNc1nnc(-c2ccccc2)c(-c2ccccc2)n1 | -0.209
27 | O=c1c2c(nc3cc(-c4ccccc4)[nH]n13)CCC2 | -0.413
28 | CCOC(=O)N1CCN(C(=O)c2ccc3c(=O)n(Cc4ccc(Cl)cc4)c(=S)[nH]c3c2)CC1 | 0.798
29 | CCOC(=O)c1c(NC(=O)C2=C(C)NC(=S)NC2c2ccc(F)cc2F)sc(C)c1C (stereo not drawn) | 0.556
30 | Cc1onc(-c2ccccc2)c1C(=O)NC(=S)Nc1sc2c(c1C#N)CCCC2 | 4.1 (active)
31 | CCc1cc(-c2n[nH]c(=S)n2C(C)c2ccccc2)cs1 (stereo not drawn) | 2.55
32 | CNC(=S)SCCOc1ccccc1C | 0.297
33 | CC(C)NC(=O)c1ccccc1N(Cc1ccccc1)S(C)(=O)=O | 0.373
34 | Cc1ccccc1C(=O)NC(=S)Nc1ccc(S(=O)(=O)N(C)c2ccccc2)cc1 | 1.07
35 | COC(=O)c1ccccc1Oc1nc(Cl)cc(OC)n1 | -0.22
36 | Cn1c(=O)oc2cc(S(=O)(=O)N3CCC(C(=O)NCc4cccs4)CC3)ccc21 | 0.158
37 | Cc1ccc(C(=O)N[C@H](C(=O)OCC(=O)NC2CCS(=O)(=O)C2)C(C)C)cc1 (stereo partly drawn) | -0.0806
38 | Cc1ccc(NC(=O)C(=O)NNC(=O)c2ccccc2C)cc1Cl | -0.171
39 | Cc1cc(C(=O)OCC(=O)NC(C)(C)C)c2ccccc2n1 | -0.284
40 | COc1ccccc1CNCc1cccs1 | 0.411
41 | COc1ccc(C)cc1NC(=S)NNC(=O)c1ccccc1Cl | 0.678
42 | CN1CCN(CC(O)COCc2ccc3c(c2)OCO3)CC1 (stereo not drawn) | 0.1
43 | COc1cccc(NC(=O)CC2COc3ccccc3O2)c1 (stereo not drawn) | 5.36 (active)
44 | COc1cccc(C2C=C(Nc3ccccc3)C(=O)N2c2ccccc2)c1 (stereo not drawn) | -0.22
45 | CCCCN(C)C(=S)Nc1ccc(Oc2ccccc2)cc1 | 1.42
46 | O=C(c1ccc(Cl)cc1)c1cnc2ccccn12 | -0.0464

Row | SMILES | z-score
47 | CCc1nc2cc([N+](=O)[O-])c([N+](=O)[O-])cc2[nH]1 | -0.0776
48 | Cc1cccc(C(=O)NC(=S)N2CCN(C(=S)NC(=O)c3cccc(C)c3)CC2)c1 | 0.153
49 | COc1ccccc1S(=O)(=O)Nc1cccc(-c2nnc3n2CCCCC3)c1 | -0.163
50 | O=C(O)/C=C/C(=O)Nc1ccccc1C(=O)Nc1ccccc1 | 0.317
51 | CSc1ccccc1NC(=O)Nc1ccc(Cl)cc1 | 6.38 (active)
52 | CCOc1ccc(/C=N/NC(=O)c2ccccc2NC(=O)c2ccc(OC)cc2)cc1 | -0.0531
53 | c1ccc2c(c1)ncn2CCC1CCCCC1 | 0.093
54 | O=S(=O)(c1ccccc1)N1CCN(C(=S)Nc2ccc(F)cc2)CC1 | 3.37 (active)
55 | COc1cccc(/C=N/n2cnc3ccccc32)c1OC | -0.147
56 | c1ccc(-c2c(-c3ccccc3)n(Cc3ccco3)c3ncnc(NCCCn4ccnc4)c23)cc1 | 2.78
57 | CS(=O)(=O)Nc1ccc2c(c1)nc1n2CCOC1 | -0.149
58 | COc1cccc(CNCCc2c[nH]c3ccccc23)c1OCc1ccccc1 | 1.32
59 | COc1nc(N/N=C/c2ccc(-c3ccccc3[N+](=O)[O-])o2)nc(N2CCOCC2)n1 | -0.309
60 | Cc1snc(SCC(=O)N/N=C(\N)COc2ccc(F)cc2)c1C#N | 0.165
61 | COc1ccc(Cn2c(=S)[nH]c3ccsc3c2=O)cc1 | 3.86 (active)
62 | COc1ccccc1NC(=O)COc1ccc(C(F)(F)F)cc1[N+](=O)[O-] | 4.19 (active)
63 | O=C(Nc1nnc(-c2cccs2)o1)c1cccc(F)c1 | 4.44 (active)
64 | O=C(Nc1nnc(SCc2ccc(F)cc2)s1)C1CC(=O)N(c2ccc3c(c2)OCCO3)C1 (stereo not drawn) | 3.68 (active)
65 | O=C1CC(c2ccccc2)CN1S(=O)(=O)c1ccccc1 (stereo not drawn) | 0.00794
66 | Cc1cccc(C)c1OCC(=O)N/N=C/c1cccn1C | -0.372
67 | CN(C)c1ccc(CN(C(=O)COc2ccccc2)C2CCS(=O)(=O)C2)cc1 (stereo not drawn) | -0.709
68 | O=C(COC(=O)CCC1CCCC1)Nc1nc2c(F)c(F)c(F)cc2s1 | 2.48
69 | CC1CCCCN1C(=O)CSc1nnc(-c2cccnc2)n1C1CCCCC1 (stereo not drawn) | 0.109

Row | SMILES | z-score
70 | Cc1ccc(-c2cc(N)n(Cc3ccc(Cl)cc3)n2)cc1 | -0.532
71 | CCOc1ccc(C(=O)OCCN(CC)CC)cc1 | 0.374
72 | CC(C)(C)C1CCC(OCC(O)CN2CCN(Cc3ccccc3)CC2)CC1 (stereo not drawn) | -0.106
73 | Cc1ccc(N(CC(=O)NCc2cccnc2)S(C)(=O)=O)cc1C | 0.196
74 | Cc1csc(NC(=O)CSc2nnc(CCNC(=O)c3cccs3)n2C)n1 | -0.0983
75 | NC(=O)C1CNc2ccccc2O1 (stereo not drawn) | 2.79
76 | Cc1ccc(C(=O)O)cc1S(=O)(=O)N1CCC(C(=O)O)CC1 | 0.299
77 | O=C(O)C1CCCN1C(=O)c1cccs1 (stereo not drawn) | 0.319
78 | CN1CCN(C(=S)Nc2cccc(C(F)(F)F)c2)CC1 | -0.213
79 | CN(/N=C/c1cccnc1)c1cnn(-c2ccc(F)c(Cl)c2)c(=O)c1Cl | -0.0102
80 | CN(C)S(=O)(=O)c1cccc(C(=O)Nc2cc(Cl)cc(Cl)c2)c1 | -0.468
81 | CCOCc1nnc(NC(=O)c2cccs2)s1 | 0.125
82 | CCC/C(O)=C1\C(=O)CC(c2ccccc2)CC1=NC (stereo not drawn) | -0.23
83 | CCn1cc(CNC(=O)CCc2ccc(OC)cc2)cn1 | 0.0492
84 | Cc1onc(-c2ccccc2Cl)c1C(=O)NC1CCS(=O)(=O)C1 (stereo not drawn) | -0.0472
85 | O=C(CN1CCOCCOCCOCC1)Nc1ccccc1 | 0.274
86 | CCOc1cc2[nH]c(=S)n(CCN3CCC(C)CC3)c(=O)c2cc1OCC | 0.809
87 | O=C(OCc1nc2ccccc2s1)C1CCN(S(=O)(=O)c2cccs2)CC1 | 0.023
88 | CCOc1ccccc1NC(=O)c1cccc(NC(=O)c2ccco2)c1 | -0.729
89 | CCCCC(=O)Nc1ccc(NC(=O)C2CC2)nc1 | 0.252
90 | Cc1cc(=O)n2[nH]c(-c3ccccc3)cc2n1 | -0.312
91 | CC(=O)NNC(=O)CC(=O)Nc1nc(C23CC4CC(CC(C4)C2)C3)cs1 | -0.221
92 | CCn1nc([N+](=O)[O-])c(C(C#N)c2nc3cc(C(F)(F)F)ccc3s2)c(Cl)c1=O (stereo not drawn) | 2.97

Row | SMILES | z-score
93 | CCCOc1ccc(C(=O)Nc2cc(-c3nn4c(C)nnc4s3)ccc2C)cc1 | -0.185
94 | O=C(Nc1nc(-c2ccc(Cl)s2)cs1)c1ccccc1 | 0.171
95 | CC(=O)NCCOc1ccc2oc3ccccc3c2c1 | -0.506
96 | Cc1occc1C(=O)Nc1ccccc1NC(=O)c1ccoc1C | 0.13
97 | CCc1c(-c2n[nH]c(=S)n2Cc2ccccc2)csc1C | 2.88
98 | CCOC(=O)c1cc2nc(-c3ccco3)cc(C(F)(F)F)n2n1 | -1.72
99 | O=[N+]([O-])c1cccc(C(=Nc2ccc(Cl)cc2)NO)c1 | -0.259
100 | COCC(C)n1c(C)cc(C(=O)COC(=O)c2oc3ccccc3c2C)c1C (stereo not drawn) | -0.927
101 | O=C(CN1C(=O)CCS(=O)(=O)c2ccccc21)NCc1ccccc1 | 0.305
102 | O=C(CN1CCOCC1)Nc1ccccc1C(=O)O | -0.257
103 | CC1Cc2ccccc2N1C(=O)CCNS(=O)(=O)c1cccc2nsnc12 (stereo not drawn) | 0.906
104 | CCOC(=O)CC(=O)CSc1nc2c(cc1C#N)CCC2 | 2.18
105 | CCC1=NN(C(=O)Cc2ccc([N+](=O)[O-])cc2)C(O)(c2ccc(Br)cc2)C1 (stereo not drawn) | -0.206
106 | O=C(NNC(=S)NC1CCCCC1)c1cccc(S(=O)(=O)Nc2ccccc2Cl)c1 | -0.537
107 | O=C1/C(=C\c2ccc(-c3ccccc3Cl)o2)SC(=S)N1CC1CCCO1 (stereo not drawn) | 0.755
108 | COc1cccc(NC(=O)C2CCN(Cc3cnn(-c4ccccc4)c3-n3cccc3)CC2)c1 | -0.463
109 | CCC(Oc1ccccc1)C(=O)N1CCN(C(=O)C(CC)Oc2ccccc2)CC1 (stereo not drawn) | -0.159
110 | O=C(NC(=S)NC1CCCCCCCCCCC1)c1cccnc1 | -0.0629
111 | COc1cccc(C(=O)NC(=S)N2CCN(c3ccc(C(F)(F)F)cc3[N+](=O)[O-])CC2)c1 | 4.68 (active)
112 | Cc1nc(NCCc2ccc(F)cc2)c(C#N)c(C)c1[N+](=O)[O-] | -0.205
113 | CCOC(=O)c1nc2cc3n(c(C)c-2c1C)C(C)C(CC)=C3C (stereo not drawn) | 2.31
